Test results from the supplement of paper PMC6555819.

Key:
Experiment in all cases: PBM binding z-score (relative to random genomic background probes); higher = stronger binding; sequences stand for … in GC…GCGATTGACAGCGTAGAATGAAGG
[1] = test system: RARb homodimer (NR concentration 270 nM)
Outline: (§1)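 The probes on custom Agilent 4×180K protein-binding microarrays were double-stranded, with 34-nt variable regions bearing direct-repeat seeds, single-nucleotide variants, half-site ablations and random human genomic background sequences. Incubation lasted 1 h with ligand-free nuclear receptor dimers in PBS pH 7.4, 2% milk, 0.02% Triton X-100, 1 mM DTT, 0.2 mg/mL BSA and 0.4 mg/ml salmon testes DNA. Antibodies against each partner (one per run) detected bound dimers, and fluorescence scans were regression-normalized. Binding z-scores take the random background probes as reference.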

[2] = test system: RARg:RXRa (NR concentration 270 nM, RXRa partner concentration 90 nM)
Outline: as §1

[3] = test system: RARg homodimer (NR concentration 270 nM)
Outline: as §1

[4] = test system: RXRa DBDmut IVT, anti-RXR (DBD mutation: RXRa K156A/R161A, NR concentration 90 nM)
Outline: as §1

[5] = test system: RXRa homodimer (NR concentration 180 nM)
Outline: as §1

[6] = test system: THRa:RXRa (NR concentration 90 nM, RXRa partner concentration 90 nM)
Outline: as §1

[7] = test system: THRa homodimer (NR concentration 90 nM)
Outline: as §1

[8] = test system: VDR homodimer (NR concentration 270 nM)
Outline: as §1

Sequence | PBM binding z-score [1] | PBM binding z-score [2] | PBM binding z-score [3] | PBM binding z-score [4] | PBM binding z-score [5] | PBM binding z-score [6] | PBM binding z-score [7] | PBM binding z-score [8]
AGAATGAGGTTTAGATCAGGGAAACAGAATACAT | -0.22 | -0.0854 | 0.196 | -0.146 | -0.129 | 0.678 | -0.242 | 0.0888
GGAACGAGGGCATTCGAGTTGATAGGATGGCGAT | 0.729 | 1.11 | 1.28 | 3.32 | 0.734 | 3.21 | -0.299 | 2.9
TAAATGAGGTTAAAGATCAGGGAACGTGGCGTCG | 1.22 | 2.58 | 1.64 | 1.2 | 4.01 | 3.09 | 0.733 | 1.12
ATCGCAAGGTCGAGGTGAGTATAGAGAAAGGGAA | 1.76 | 2.55 | 2.56 | 0.563 | 2.35 | 2.62 | 0.694 | 0.322
AGAATAAGGTTACCAAAGATCAGGGAAACGCTTG | 1.1 | 2.06 | 2 | 0.391 | 2.36 | 2.69 | 0.914 | 0.232
CCGAGTAGGATATGGGGCATTCAGGCAACGGTGA | 0.223 | -0.15 | 0.00405 | -0.637 | 0.133 | 0.16 | 0.0622 | -0.318
CGTCCAAGGTCTAAGGTCAGTGAAGAGATGACGG | 3.66 | 3.47 | 4.02 | 1.14 | 3.1 | 3.65 | 3.24 | 1.1
CCTCGGAGGACAACAGGAGGTTAGAGCTGCCAGA | 1.12 | 0.878 | 1.47 | 0.257 | -0.0815 | 1.19 | 0.00678 | 0.0214
GATCGGAGGACAAGGTCAGAGCTTTGTCCGTAGA | 3.27 | 3.05 | 3.57 | 0.217 | 2.48 | 2.94 | 1.33 | 0.466
GCTGCTAGGTCAACTGATGGACAGCTAAAGCTCG | 3.12 | 4.45 | 5.36 | 1.28 | 2.94 | 2.72 | 0.89 | -0.122
ACTAGCAGGCCAAGTTTGGGTTACTCAAACAAAG | 0.5 | 0.339 | 0.295 | -0.22 | -0.21 | 0.547 | -0.383 | -0.21
AGAATGAGGTTAAGATCAGGGATACAGAATACAT | 1.26 | 2.17 | 1.83 | 1.17 | 2.45 | 2.78 | 1.25 | 0.506
TCTGCTAGGTCAATTGGTCAGCTAACGAGCTGCC | 2.93 | 3.91 | 4.34 | 1.21 | 2.09 | 2.3 | -0.00918 | -0.473
ATCTCTAGGTAAGACTCAGTTCAATGAAGAACGC | 0.915 | 0.919 | 0.623 | 0.822 | 0.539 | 1.29 | 0.873 | 2.32
